Rows were chosen to be rich in hits. Some 2.1% of all compounds tested hit in one or more screens of this group.
EWS-Fli block = blocks EWS/Fli oncoprotein-driven transcription; A673 NR0B1-luciferase reporter, viability-normalised; inhibition, % at 12.6 µM; 350,000 compounds, 0.67% hits; AID 651661;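 active = mean inhibition of at least 50% after viability correction, with every replicate also passing that limit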;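 also: firefly luciferase signal divided by Alamar Blue viability fluorescence both relative to DMSO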
PAX8 reporter = PAX8 transcriptional activity inhibition; 360,000 compounds, 1.2% hits; RMG-I TPO-luciferase reporter, SteadyGlo, 24 h; inhibition, % at 12.6 µM; AID 652154;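 active = mean replicate inhibition at least 60% with every replicate also reaching 60%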;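 also: luciferase light reporting Pax8 driven TPO promoter activity; plate controls were median of neutral control wells for no effect and mitoxantrone controls for full effect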
KKLEB cytotox = counter-screen for CF NF-kB inhibitors: cytotoxicity; KKLEB CF airway cells viability, ATPlite luminescence, overnight; active compounds read low; cells stimulated with P. aeruginosa culture filtrate; AID 602141; activity change (cytotoxicity), % at 5 µM; 360,000 compounds, 0.36% hits;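 active = corrected activity change at or below -50% at 5 µM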
CF NFkB block = cystic fibrosis NF-kB activation inhibition; KKLEB NF-kB-GFP reporter, PAF-induced, GFP fluorescence overnight; inhibition, % at 5 µM; 360,000 compounds, 0.86% hits; AID 588850;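 active = at least 50% inhibition at 5 µM, scaled per plate between neutral and stimulator controls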;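 also: PAF is a Pseudomonas aeruginosa culture filtrate used as stimulus; plate controls were PAF-stimulated DMSO wells for no effect and unstimulated DMSO wells for full effect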
HIF-2a block = blocks HIF-2a reporter activity. 786-0 RCC cells HIF-2a reporter, luciferase luminescence, overnight. 360,000 compounds, 0.72% hits. inhibition, % at 18.8 µM;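 active = inhibition of the luminescence signal of 40% or more relative to plate controls, in a single-dose primary screen at 18.75 µM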
Starred values were filed as active, the others as inactive; x = not tested or not shown.

SMILES	EWS-Fli block	PAX8 reporter	KKLEB cytotox	CF NFkB block	HIF-2a block
COc1ccccc1S(=O)(=O)N[C@H]1CC[C@H](CC(=O)N2CCN(C)CC2)O[C@H]1CO	7.7	1.8	x	x	x
N#CC1=C(N)Oc2cc(N)ccc2C1c1ccsc1 (stereo unspecified)	x	-1.9	-0.5	-1.5	33.2
O=C(C[C@H]1CC[C@H](NC(=O)Nc2ccccc2F)[C@@H](CO)O1)NCc1ccc(Cl)cc1	4.0	-3.1	x	x	x
COc1ccc(-c2ccc3c(c2)[C@@H]2[C@@H](CCN2S(=O)(=O)c2ccc(F)cc2)[C@H](CO)N3C)cc1	3.2	62.2*	x	x	x
C[C@@H]1CN([C@H](C)CO)C(=O)CCCn2cc(nn2)CO[C@H]1CN(C)C(=O)Nc1ccc(-c2cccs2)cc1	-6.9	81.7*	7.9	-23.7	-15.4
C[C@H](CO)N1C[C@H](C)[C@@H](CN(C)Cc2ccc(Cl)c(Cl)c2)Oc2ccc(NS(=O)(=O)c3ccccc3)cc2CC1=O	-8.1	83.3*	x	x	x
C[C@H](CO)N1C[C@H](C)[C@@H](CN(C)C(=O)Cc2cccnc2)Oc2ncc(-c3cncnc3)cc2C1=O	-2.8	x	x	x	x
CO[C@@H]1CN(C)C(=O)c2cc(NC(=O)Nc3cc(F)ccc3F)ccc2OC[C@@H](C)N(C(=O)c2ccccn2)C[C@H]1C	10.7	-0.8	x	x	x
C[C@@H]1CN([C@H](C)CO)C(=O)c2cc(NS(=O)(=O)c3ccc(F)cc3)ccc2O[C@@H](C)CCCCO[C@@H]1CN(C)C(=O)Cc1ccccc1	17.9	43.4	x	x	x
C[C@H](NC(=O)c1ccco1)C(=O)Nc1cccc([N+](=O)[O-])c1	-5.6	100.5*	25.4	-6.6	19.0
Cc1ccc(S(=O)(=O)Nc2ccc3c(c2)CC(=O)N([C@@H](C)CO)C[C@H](C)[C@@H](CN(C)Cc2ccc(Oc4ccccc4)cc2)O3)cc1	6.9	79.6*	x	x	x
O=C1C(Cl)=C(NCCCO)C(=O)c2ccccc21	x	x	-8.0	8.2	72.0*
O=C1c2ccccc2-c2nnc(-c3ccccc3)cc21	x	x	-12.2	-1.6	-76.8
Cc1cc(C(=O)CN2C(=O)C3CC=CCC3C2=O)c(C)n1-c1ccccc1 (stereo unspecified)	x	-107.0	-7.9	-3.5	-94.1
CC[n+]1ccc(/C=C/c2ccc(N(C)C)cc2)c2ccccc21	58.4*	94.6*	-12.8	-50.2	26.6
CCOc1ccc(-c2cc(CCCC(=O)NCCCOC)no2)cc1	x	x	5.4	-4.9	32.2
COc1ccc(C)c2sc(NC(=O)CCS(=O)(=O)c3ccccc3)nc12	13.3	77.8*	-39.5	35.6	-51.1
Oc1ccccc1C1SC(c2ccccc2O)SC(c2ccccc2O)S1 (stereo unspecified)	18.0	x	-87.6*	91.1*	32.8
CN(Cc1cccc(C(F)(F)F)c1)C(=O)C1CCC(=O)N(CC2CCCCC2)C1 (stereo unspecified)	2.5	-6.4	-16.3	-1.9	-22.8
O=C(/C=C/c1ccc(Cl)cc1Cl)c1nc2ccccc2[nH]1	x	x	-12.1	2.8	13.5
Cc1cc(C)nc(SCc2ccc(C(=O)N/N=C/c3cccc(O)c3O)cc2)n1	x	67.5*	-24.4	44.9	-10.6
COC(=O)C1=C(C)N(Cc2ccc(C)cc2)C(=O)/C1=C\c1cc(OC)c(OC)c(OC)c1	-2.5	-2.4	-1.4	23.3	50.9*
O=C(C[C@H]1C=C[C@H](NC(=O)CN2CCOCC2)[C@H](CO)O1)NC1CCC1	-7.4	-2.6	x	x	x
O=C(CCCN1C(=O)/C(=C/c2cccc(Br)c2)SC1=S)Nc1ccccn1	x	110.2*	-21.5	21.5	65.7*
COc1ccc(N=C2NC(=O)/C(=C/c3ccc(O)c(OC)c3)S2)cc1	20.7	4.6	-7.2	57.4*	12.1
SMILES	EWS-Fli block	PAX8 reporter	KKLEB cytotox	CF NFkB block	HIF-2a block
Fc1cccc(CN2C[C@@H]3N[C@H](C2)[C@@H]3c2ccc(-c3cccc(F)c3)cc2)c1	-1.4	94.4*	x	x	x
COc1ccc(NC(=O)Nc2ccc3c(c2)[C@H]2C[C@@H](CC(=O)N(C)C)O[C@H](CO)[C@H]2O3)cc1	-12.5	x	x	x	x
Cc1ccc(Nc2nc(-c3cccnc3)nc3ccccc23)cc1	58.3*	29.0	7.5	-26.8	-16.6
Cc1ccc(NC(=O)C2SC(=Nc3ccccc3)C(C(=O)Nc3ccc(Cl)cc3)=C2N)cc1 (stereo unspecified)	x	x	5.0	-3.1	-10.0
CCOC(=O)/C=C/C(=O)OCC(=O)Nc1cccc(Cl)c1Cl	7.8	-43.4	5.7	-4.4	2.0
CCCN1C/C(=C/c2cccc([N+](=O)[O-])c2)C(=O)/C(=C/c2cccc([N+](=O)[O-])c2)C1	x	x	-88.4*	94.9*	26.1
CC(C)c1nc2sc3c(NCc4ccccc4)ncnc3c2c2c1COC(C)(C)C2	x	x	-28.9	36.3	1.8

Screens (PubChem)
